The campaign covered roughly 5,500 compounds. About 2,000 (36%) were called active. About 18% were inconclusive and are not listed. Rule as the data show it: active = normalized growth mostly below about 0.91 (no sharp cut-off); inconclusive = no clear call, values can overlap the other calls; inactive = mostly above about 0.92. The list shows a part of the results.
Test: chemical genetic growth profiling, strain panel (AID 1159580);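 also: tested at 20 µM; growth read once vehicle control cultures reached saturation at 30 °C; 1 = growth at the plate median or of vehicle wells; lower values mean less growth of the strain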
Settings: growth OD
[1] = S. cerevisiae deletion strains, locus YDL101C, strain DUN1, active compounds read low
[2] = S. cerevisiae deletion strains, locus YHR030C, strain SLT2, active compounds read low

Measured: normalized growth

NC(=S)Nc1cc(Cl)ccc1Cl
inactive: S. cerevisiae deletion strains, locus YAL013W, strain DEP1, active compounds read low 0.99 | S. cerevisiae deletion strains, locus YBR229C, strain ROT2, active compounds read low 0.976 | [1] 0.975 | S. cerevisiae deletion strains, locus YDR150W, strain NUM1, active compounds read low 0.906 | S. cerevisiae deletion strains, locus YEL061C, strain CIN8, active compounds read low 0.961 | S. cerevisiae deletion strains, locus YGR078C, strain PAC10, active compounds read low 0.975 | S. cerevisiae deletion strains, locus YGR229C, strain SMI1, active compounds read low 1 | [2] 0.888 | S. cerevisiae deletion strains, locus YHR087W, strain rtc3, active compounds read low 0.953 | S. cerevisiae deletion strains, locus YJR043C, strain POL32, active compounds read low 0.997 | S. cerevisiae deletion strains, locus YJR075W, strain HOC1, active compounds read low 0.997 | S. cerevisiae deletion strains, locus YKL190W, strain CNB1, active compounds read low 0.999 | S. cerevisiae deletion strains, locus YLR039C, strain RIC1, active compounds read low 0.947 | S. cerevisiae deletion strains, locus YLR058C, strain SHM2 (second series), active compounds read low 0.981 | S. cerevisiae deletion strains, locus YLR085C, strain ARP6, active compounds read low 0.919 | S. cerevisiae deletion strains, locus YLR262C, strain YPT6, active compounds read low 0.979 | S. cerevisiae deletion strains, locus YML094W, strain GIM5, active compounds read low 0.915 | S. cerevisiae deletion strains, locus YMR219W, strain ESC1, active compounds read low 1 | S. cerevisiae deletion strains, locus YMR263W, strain SAP30, active compounds read low 0.969 | S. cerevisiae deletion strains, locus YNL128W, strain TEP1, active compounds read low 0.993 | S. cerevisiae deletion strains, locus YNL153C, strain GIM3, active compounds read low 1 | S. cerevisiae deletion strains, locus YNL298W, strain CLA4 (second series), active compounds read low 0.944 | S. cerevisiae deletion strains, locus YNL322C, strain KRE1, active compounds read low 0.987 | S. cerevisiae deletion strains, locus YNR030W, strain Alg12, active compounds read low 0.988 | S. cerevisiae deletion strains, locus YPL055C, strain LGE1, active compounds read low 0.835 | S. cerevisiae deletion strains, locus YPL241C, strain CIN2, active compounds read low 0.988 | S. cerevisiae deletion strains, locus YPR135W, strain CTF4, active compounds read low 0.84 | S. cerevisiae strains, strain wild type, active compounds read low 0.99

CN(NC(=S)Nc1cc(Cl)ccc1Cl)c1ccc(C(F)(F)F)cc1[N+](=O)[O-]
inactive: S. cerevisiae deletion strains, locus YAR019C, strain CDC15, active compounds read low 0.972 | S. cerevisiae deletion strains, locus YBL105C, strain PKC1, active compounds read low 0.972 | S. cerevisiae deletion strains, locus YBR135W, strain CKS1, active compounds read low 0.982 | S. cerevisiae deletion strains, locus YBR136W, strain MEC1, active compounds read low 0.97 | S. cerevisiae deletion strains, locus YBR160W, strain CDC28, active compounds read low 0.979 | S. cerevisiae deletion strains, locus YDL017W, strain CDC7, active compounds read low 0.972 | S. cerevisiae deletion strains, locus YDL028C, strain MPS1, active compounds read low 0.985 | [1] 0.969 | S. cerevisiae deletion strains, locus YDL108W, strain KIN28, active compounds read low 0.969 | S. cerevisiae deletion strains, locus YDL132W, strain cdc53, active compounds read low 0.97 | S. cerevisiae deletion strains, locus YDL214C, strain PRR2, active compounds read low 0.946 | S. cerevisiae deletion strains, locus YDR052C, strain DBF4, active compounds read low 0.965 | S. cerevisiae deletion strains, locus YDR054C, strain cdc34, active compounds read low 0.97 | S. cerevisiae deletion strains, locus YDR226W, strain ADK1, active compounds read low 0.984 | S. cerevisiae deletion strains, locus YDR477W, strain SNF1, active compounds read low 0.964 | S. cerevisiae deletion strains, locus YER123W, strain YCK3, active compounds read low 0.893 | S. cerevisiae deletion strains, locus YER133W, strain GLC7, active compounds read low 0.949 | S. cerevisiae deletion strains, locus YFL009W, strain cdc4, active compounds read low 0.977 | S. cerevisiae deletion strains, locus YFL029C, strain CAK1, active compounds read low 0.979 | S. cerevisiae deletion strains, locus YFR003C, strain YPI1, active compounds read low 0.973 | S. cerevisiae deletion strains, locus YFR019W, strain FAB1, active compounds read low 0.977 | S. cerevisiae deletion strains, locus YFR028C, strain CDC14, active compounds read low 0.978 | S. cerevisiae deletion strains, locus YGR040W, strain KSS1, active compounds read low 0.96 | S. cerevisiae deletion strains, locus YGR052W, strain FMP48, active compounds read low 0.96 | S. cerevisiae deletion strains, locus YGR092W, strain DBF2, active compounds read low 0.825 | S. cerevisiae deletion strains, locus YHR079C, strain IRE1, active compounds read low 0.785 | S. cerevisiae deletion strains, locus YHR082C, strain KSP1, active compounds read low 1.03 | S. cerevisiae deletion strains, locus YHR205W, strain SCH9, active compounds read low 0.886 | S. cerevisiae deletion strains, locus YIL147C, strain SLN1, active compounds read low 0.971 | S. cerevisiae deletion strains, locus YJL095W, strain BCK1, active compounds read low 0.885 | S. cerevisiae deletion strains, locus YJL128C, strain PBS2, active compounds read low 0.929 | S. cerevisiae deletion strains, locus YJL157C, strain FAR1, active compounds read low 0.915 | S. cerevisiae deletion strains, locus YJR016C, strain ILV3, active compounds read low 0.971 | S. cerevisiae deletion strains, locus YJR066W, strain TOR1 (second series), active compounds read low 0.915 | S. cerevisiae deletion strains, locus YJR066W, strain TOR1, active compounds read low 0.973 | S. cerevisiae deletion strains, locus YKL048C, strain ELM1, active compounds read low 0.938 | S. cerevisiae deletion strains, locus YKL067W, strain YNK1, active compounds read low 0.953 | S. cerevisiae deletion strains, locus YKL101W, strain HSL1, active compounds read low 0.964 | S. cerevisiae deletion strains, locus YKL193C, strain SDS22, active compounds read low 0.952 | S. cerevisiae deletion strains, locus YKL203C, strain TOR2, active compounds read low 0.99 | S. cerevisiae deletion strains, locus YLR133W, strain CKI1, active compounds read low 0.929 | S. cerevisiae deletion strains, locus YLR403W, strain SFP1, active compounds read low 0.929 | S. cerevisiae deletion strains, locus YML070W, strain DAK1, active compounds read low 0.922 | S. cerevisiae deletion strains, locus YMR001C, strain CDC5, active compounds read low 0.971 | S. cerevisiae deletion strains, locus YMR205C, strain PFK2 (second series), active compounds read low 0.967 | S. cerevisiae deletion strains, locus YMR277W, strain FCP1, active compounds read low 0.972 | S. cerevisiae deletion strains, locus YNL006W, strain LST8, active compounds read low 0.974 | S. cerevisiae deletion strains, locus YNL020C, strain ARK1, active compounds read low 0.897 | S. cerevisiae deletion strains, locus YNL161W, strain CBK1, active compounds read low 0.977 | S. cerevisiae deletion strains, locus YNL183C, strain NPR1, active compounds read low 0.972 | S. cerevisiae deletion strains, locus YNL207W, strain RIO2, active compounds read low 0.976 | S. cerevisiae deletion strains, locus YNL222W, strain SSU72, active compounds read low 0.982 | S. cerevisiae deletion strains, locus YNL307C, strain MCK1 (second series), active compounds read low 0.932 | S. cerevisiae deletion strains, locus YOL078W, strain AVO1, active compounds read low 0.974 | S. cerevisiae deletion strains, locus YOL136C, strain PFK27, active compounds read low 0.903 | S. cerevisiae deletion strains, locus YOR061W, strain CKA2, active compounds read low 0.907 | S. cerevisiae deletion strains, locus YOR119C, strain RIO1, active compounds read low 1.04 | S. cerevisiae deletion strains, locus YOR231W, strain MKK1, active compounds read low 0.847 | S. cerevisiae deletion strains, locus YOR329C, strain SCD5, active compounds read low 0.97 | S. cerevisiae deletion strains, locus YPL031C, strain PHO85, active compounds read low 0.937 | S. cerevisiae deletion strains, locus YPL153C, strain RAD53, active compounds read low 0.942 | S. cerevisiae deletion strains, locus YPL204W, strain HRR25, active compounds read low 0.911 | S. cerevisiae deletion strains, locus YPL209C, strain IPL1, active compounds read low 0.977 | S. cerevisiae deletion strains, locus YPR025C, strain CCL1, active compounds read low 0.981 | S. cerevisiae deletion strains, locus YPR106W, strain ISR1, active compounds read low 0.981 | S. cerevisiae deletion strains, locus YPR111W, strain DBF20, active compounds read low 0.959 | S. cerevisiae deletion strains, strain NNK1, active compounds read low 0.951 | S. cerevisiae deletion strains, strain TSCII, active compounds read low 0.968
active: [2] 0.711 | S. cerevisiae deletion strains, locus YLR113W, strain HOG1, active compounds read low 0.74 | S. cerevisiae deletion strains, locus YPL256C, strain CLN2, active compounds read low 0.762
